Several values for one entry are separate records, joined by “and”; a condition that tells them apart may be missing. Equal values may be shown once. Inconclusive results are not listed. Activity calls are given as the source filed them. Rule for the calls: active = hit-call score of the fitted dose curve at least 0.9, where 1 is the maximum; inconclusive = response in the unintended direction; inactive = score below 0.9.
Experiment: TOX21_p53_BLA_p2_viability: Viability Assessment in the Tox21 HCT-116 p53 Agonism Beta-lactamase Assay, Phase 2 (AID 2283591);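 note: compound exposure lasted 16 h at 37 °C; actives lower the ATP signal meaning cytotoxicity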
From the text: TOX21_p53_BLA_p2 is a cell-based, single-readout assay that uses HCT116, a human intestinal cell line, […] in a 1536-well plate.TOX21_p53_BLA_p2_viability is an assay readout measuring cellular ATP content and detected with CellTiter-Glo Luciferase-coupled ATP quantitation.TOX21_p53_BLA_p2_viability used a type of viability reporter where loss-of-signal activity can be used to understand changes in the cell viability. Furthermore, this assay endpoint can be referred to as a secondary readout, because this assay has produced multiple assay endpoints where this one serves a viability function. To generalize the intended target to other relatable targets, this assay endpoint is annotated to the cell cycle intended target family, where the subfamily is cytotoxicity.
Thawing Method: Place 14 mL of pre-warmed thaw medium into a 15 mL of conical tub. Remove the vial of cells to be thawed from liquid nitrogen and thaw rapidly by placing at 37C in a water bath with gentle agitation for 1-2 minutes. Decontaminate the vial by wiping with 70% ethanol before opening in a biological safety cabinet. Transfer the vial contents drop-wise into 14 mL of thaw medium in a sterile 15-mL conical tub. Centrifuge cells at 900 rpm for 4 minutes and resuspend in thaw medium. Transfer contents to the T75 tissue culture flask containing Thaw Medium and place flask in a humidified 37C/5% CO2 incubator. Switch to growth medium at first passage.Propagation Method: Aspirate medium, rinse once in DPBS, add 0.25% Trypsin/EDTA and swirl to coat the cell evenly. Add an equal volume of Growth Medium to inactivate Trypsin after 2-3 minutes incubation at 37C. Centrifuge cells at 900 rpm for 4 minutes and resuspend in growth medium. Cell should be passage or fed at least twice a week.Assay Protocol: Harvest cells from culture in growth medium and resuspend in assay medium. 2.2 Dispense 4000 cells/5 uL/well into 1536-well black/clear bottom plates using a Multidrop dispenser. After the cells were incubated at 37C for 5 hours, 23 nL of compounds dissolved in DMSO were transferred to the assay plate by a PinTool resulting in a 217-fold dilution. Incubate the plates for 16 hours at 37C, 5% CO2. Add 1 uL of 6X LiveBLAzer FRET B/G (CCF4-AM) Substrate Mixture to each well using a BioRAPTR dispenser and incubate the plates at room temperature for 2 hours. Measure fluorescence intensity at 460 and 530 nm emission and 405 nm excitation by an Envision detector. Data is expressed as the ratio of 460nm/530nm emissions. Add 4 uL of Cell-titer Glo to each well using BioRAPTR and incubate the plates at room temperature for […]. For cell viability readout that measures cytotoxicity, 4 ul/well of CellTiter-Glo reagent was added into the assay plates using a Flying Reagent Dispenser. After 30 min incubation at room temperature, the luminescence intensity in the plates was measured using a ViewLux plate reader.

Row | SMILES | outcome | AC50
1 | CCCCOC(=O)C(C)Oc1ccc(Oc2ccc(C(F)(F)F)cn2)cc1 (centres undefined) | inactive | –
2 | CCN(Cc1c(F)cccc1Cl)c1c([N+](=O)[O-])cc(C(F)(F)F)cc1[N+](=O)[O-] | inactive | –
3 | CC(C)(c1ccc(O)cc1)c1ccc(O)cc1 | inactive | –
4 | C#C[C@]1(O)CC[C@H]2[C@@H]3CCC4=CC(=O)CC[C@@H]4[C@H]3CC[C@@]21CC | inactive | –
5 | CCCOC(=O)NCCCN(C)C | inactive | –
6 | COC(=O)c1ccc(I)cc1S(=O)(=O)NC(=O)Nc1nc(C)nc(OC)n1 | inactive | –
7 | COC(=O)CSc1cc(N=c2sc(=O)n3n2CCCC3)c(F)cc1Cl | inactive | –
8 | Cc1nn(C)c(Oc2ccccc2)c1C=NOCc1ccc(C(=O)OC(C)(C)C)cc1 | inactive | –
9 | CCCCC(CC)CN1C(=O)C2C3C=CC(C3)C2C1=O (centres undefined) | inactive | –
10 | CCOC(=O)C(C)Oc1ccc(Oc2nc3ccc(Cl)cc3o2)cc1 (centres undefined) | inactive | –
11 | CCCCCCC(C)OC(=O)COc1nc(F)c(Cl)c(N)c1Cl (centres undefined) | – | 70.8 µM (active)
12 | O=C(O)C1(C(=O)Nc2ccc(Cl)cc2Cl)CC1 | inactive | –
13 | O=C(Nc1ccc([N+](=O)[O-])cc1Cl)c1cc(Cl)ccc1O | – | 129 nM (active) and 152 nM (active)
14 | CC(=O)[C@H]1CC[C@H]2[C@@H]3CCC4=CC(=O)CC[C@]4(C)[C@H]3CC[C@]12C | inactive | –
15 | CCCN(CCC)c1c([N+](=O)[O-])cc(C(F)(F)F)c(N)c1[N+](=O)[O-] | – | 23.1 µM (active)
16 | C#CCOC(=O)[C@@H](C)Oc1ccc(Oc2ncc(Cl)cc2F)cc1 | inactive | –
17 | c1ccc(Nc2ccccc2)cc1 | inactive | –

Row | SMILES | outcome | AC50
18 | CCCOC(=O)c1ccc(C(=O)OCCC)nc1 | inactive | –
19 | CCCCC(CC)COC(=O)c1ccccc1C(=O)O (centres undefined) | inactive | –
20 | CCOC(=O)c1ccc(O)cc1 | inactive | –
21 | COc1nc(C)nc(NC(=O)NS(=O)(=O)c2ccccc2OCCCl)n1 | inactive | –
22 | N[C@@H](Cc1cc(I)c(Oc2ccc(O)c(I)c2)c(I)c1)C(=O)O | inactive | –
23 | OB(O)O | inactive | –
24 | CC(C)(C)[C@@H](O)[C@@H](Cc1ccc(Cl)cc1)n1cncn1 | inactive | –
25 | C[C@]12C[C@H](O)[C@H]3[C@@H](CCC4=CC(=O)CC[C@@]43C)[C@@H]1CC[C@@H]2C(=O)CO | inactive | –
26 | C[C@]12CC[C@@H]3c4ccc(O)cc4C[C@@H](CCCCCCCCCS(=O)CCCC(F)(F)C(F)(F)F)[C@H]3[C@@H]1CC[C@@H]2O (some centres undefined) | inactive | –
27 | CN(C)C(=O)Nc1ccc(Cl)c(Cl)c1 | inactive | –
28 | CC1(C)C(C=C(Cl)Cl)C1C(=O)OCc1cccc(Oc2ccccc2)c1 (centres undefined) | inactive | –
29 | CCOC(=O)COc1cc(-n2ncc(C(F)(F)F)c(C)c2=O)c(F)cc1Cl | inactive | –
30 | Oc1ccc(C(c2ccc(O)cc2)C(Cl)(Cl)Cl)cc1 | – | 54.6 µM (active) and 45.9 µM (active)
31 | CC(C)CCCCCCc1ccc(O)cc1 | inactive | –
32 | O=C(O)c1ccccc1 | inactive | –
33 | CCCCOC(=O)[C@@H](C)Oc1ccc(Oc2ccc(C(F)(F)F)cn2)cc1 | inactive | –
34 | CCOC(=O)NCCOc1ccc(Oc2ccccc2)cc1 | inactive | –
